High-throughput results: PubChem, National Center for Advancing Translational Sciences (NCATS)
A selection: hits, their analogues and other compounds. The true share with any hit is near 21%.
TDP1 cell CPT = DT40-hTDP1 cell growth loss with CPT | chicken DT40 Tdp1-/-;hTDP1 cells + 20 nM CPT, ATP luminescence, 48 h | Potency, µM (series often up to 46.2 µM), without a hit: top-dose activity change, negative = growth inhibition, actives largely listed as inhibitors | 420,000 tested, 12% active | AID 686979; further: potency means the concentration at half of the fitted maximal effect; on the % scale 0 is the no-effect control and ±100 the full control effect; nearly all actives have a fitted effect of over 55% in size
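Cell growth measured by CellTiter-Glo luminescence after a minimum 48 h, 37 C compound exposure with 20 nM CPT in Tdp1-knockout DT40 cells stably expressing hTDP1, seeded 400/well; qHTS titration format.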
IL-1B inflam inh = inhibitors of inflammasome signaling (IL-1 beta secretion). THP-1 LPS/ATP IL-1B secretion, AlphaLISA, 16 h; active compounds read low. activity change, % at 57.5 µM. 360,000 tested, 4.7% active. AID 743279; in the data active means activity change below about -50%; inconclusive means mostly about -30% to -49%; further: on the % scale 0 is the no-effect control and ±100 the full control effect
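Secreted IL-1B measured by AlphaLISA bead assay after 16 h compound exposure of THP-1 cells; compounds (final up to 57.5 uM) added 1 h before LPS (250 ng/mL) and ATP (1.25 mM) stimulation; lower signal means less secretion.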
DRD3 agonist = activates the human D3 dopamine receptor | P35462 | D3R DiscoveRx beta-arrestin cells, luminescence, 90 min | max activation, % | 410,000 tested, 0.58% active; in the data active means max activation above about 30%; further: 0% is about no effect
Target sequence (P35462 whole entry, looked up): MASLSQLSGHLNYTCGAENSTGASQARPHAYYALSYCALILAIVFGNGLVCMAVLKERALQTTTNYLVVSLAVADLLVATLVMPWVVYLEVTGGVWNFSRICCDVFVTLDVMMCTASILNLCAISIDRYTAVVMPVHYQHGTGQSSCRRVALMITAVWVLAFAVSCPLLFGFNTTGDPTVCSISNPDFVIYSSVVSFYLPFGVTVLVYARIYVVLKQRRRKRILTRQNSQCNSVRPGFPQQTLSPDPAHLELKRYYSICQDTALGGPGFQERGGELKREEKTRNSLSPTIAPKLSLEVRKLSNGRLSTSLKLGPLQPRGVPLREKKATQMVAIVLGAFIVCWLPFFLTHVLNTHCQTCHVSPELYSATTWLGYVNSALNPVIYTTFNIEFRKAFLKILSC
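Agonist mode: compounds and dopamine controls were applied to plated cells for 90 min at 37 degrees C after an overnight attachment at 1500 cells/well. Luminescent read-out followed 30 - 60 minutes at room temperature with DiscoveRx detection reagent.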
ClpP mod = qHTS Assay for Activators of ClpP | purified B. subtilis ClpP, FRET peptide cleavage, 20 min | Potency, µM (highest dose often 57.5 µM), for the others: at the top dose activity change, negative = active | 340,000 tested, 1.9% active | AID 651965, 2013 | ATP-dependent Clp protease proteolytic subunit (Bacillus subtilis (strain 168)), P80244; active means well fitted falling curve with a large enough effect; inconclusive means small, poorly fitted or top-dose-only effect; inactive means no such curve, though single readings can be large or run the other way; further: potency means the concentration at half of the fitted maximal effect; the source files actives as falling curves though it sought activators and does not explain the sign; nearly all actives have a fitted effect of over 65% in size
Target sequence (P80244 whole entry, looked up): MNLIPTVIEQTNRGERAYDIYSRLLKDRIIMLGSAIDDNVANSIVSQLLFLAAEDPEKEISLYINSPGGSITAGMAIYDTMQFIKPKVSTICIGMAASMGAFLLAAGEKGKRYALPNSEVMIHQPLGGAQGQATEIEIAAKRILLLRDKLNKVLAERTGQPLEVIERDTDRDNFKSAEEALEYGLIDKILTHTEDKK
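Buffer: 100 mM Tris/HCl pH8, 100 mM KCl, 0.05% low protease BSA, 2.5% glycerol, 0.01% Tween-20. ClpP 10 microg/mL final; 20 min RT; delta FRET normalized to ADEP and DMSO controls.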
TDP1 cell noCPT = qHTS for Inhibitors of human tyrosyl-DNA phosphodiesterase 1 (TDP1): qHTS in cells in absence of CPT. DT40 Tdp1-/- hTDP1 cells, no CPT, ATP luminescence, 48 h. Potency, µM (highest dose often 46.2 µM), for the others: at the highest dose activity change, negative = growth inhibition, most hits filed as inhibitors. 420,000 tested, 15% active; further: potency means the concentration at half of the fitted maximal effect; on the % scale 0 is the no-effect control and ±100 the full control effect; nearly all actives have a fitted effect of over 55% in size
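Growth of hTDP1-complemented DT40 Tdp1-knockout cells is measured by ATP luminescence after at least 48 hr compound exposure at 37 °C, with DMSO substituting for the 20 nM CPT used in the parallel screen.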
DRD3 antagonist = D3 dopamine receptor (human) antagonism | D3R cells, DiscoveRx beta-arrestin luminescence, antagonist mode; active compounds read low | max response, negative = inhibition, % | 360,000 tested, 2.5% active; in the data active means max response below about -50%; inconclusive means no clear call, values can overlap the other calls; further: on the % scale 0 is the no-effect control and ±100 the full control effect
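Cells plated overnight at 1500 cells/well, then exposed to library compounds with dopamine controls for 90 minutes at 37 degrees C. DiscoveRx reagent added for 30–60 minutes at room temperature; luminescence read, quantitative HTS format.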
* hit, by the source's call; ! = not active in a repeat; [ ] = dose if it differs, or a comment. Unless noted, the call rests on the fitted dose curve; in most records, active means well fitted inhibition curve with a large enough effect; inconclusive means small, poorly fitted or top-dose-only effect; inactive means flat fitted curve, though single readings scatter.

CC(C)[C@H](NC(=O)N1C[C@H]2C[C@@H](C1)c1cccc(=O)n1C2)C(=O)Nc1ccccc1F was read as TDP1 cell CPT 0%, IL-1B inflam inh 9, DRD3 agonist 15, ClpP mod -4%, TDP1 cell noCPT -3% and DRD3 antagonist -6.
For CC(C)c1ccc2[nH]c(O)c(N=NC(=O)c3cccc(S(=O)(=O)Nc4ccc(Cl)cc4)c3)c2c1 the results were TDP1 cell CPT 12µM*, IL-1B inflam inh -25, DRD3 agonist 2, ClpP mod 1%, TDP1 cell noCPT 10µM* and DRD3 antagonist inconclusive.
CC(C)C1CN1CC(O)Cn1ccnc1[N+](=O)[O-] (stereo unspecified) was read as TDP1 cell CPT 18µM*, IL-1B inflam inh -17, DRD3 agonist -13, ClpP mod -2%, TDP1 cell noCPT inconclusive and DRD3 antagonist -3.
Screening O=P1(NCCCl)OCCCN1CCCl (stereo unspecified) returned TDP1 cell CPT -22%, IL-1B inflam inh -17, DRD3 agonist 0, ClpP mod -3%, TDP1 cell noCPT 5% and DRD3 antagonist -2.
`COc1ccc(-n2nnnc2C(c2ccnc3ccccc23)N2CCC3(CC2)C(=O)NCN3c2ccccc2)cc1` (stereo unspecified) gave TDP1 cell CPT inconclusive, IL-1B inflam inh 0, DRD3 agonist 7, ClpP mod 3%, TDP1 cell noCPT 23µM* and DRD3 antagonist 48.
CN1OC[C@@H]2CN[C@H](c3ccccc3Br)C[C@@H]21 was read as TDP1 cell CPT -13%, IL-1B inflam inh 2, DRD3 agonist -8, ClpP mod -1%, TDP1 cell noCPT -2% and DRD3 antagonist 31.
Screening O=C1N[C@@H](Cc2ccccc2)C(=O)N2[C@H]3Nc4ccccc4[C@@]3([C@]34C[C@H]5C(=O)N[C@@H](Cc6ccccc6)C(=O)N5[C@H]3Nc3ccccc34)C[C@@H]12 returned TDP1 cell CPT inconclusive, IL-1B inflam inh 0, DRD3 agonist 0, ClpP mod -4%, TDP1 cell noCPT inconclusive and DRD3 antagonist 2.
O=[N+]([O-])c1cccc(NP(=O)(Oc2ccccc2)Oc2ccccc2)c1 was read as TDP1 cell CPT inconclusive, IL-1B inflam inh -27, DRD3 agonist -1, ClpP mod -2%, TDP1 cell noCPT inconclusive and DRD3 antagonist -8.
For CCC(C(=O)Nc1ccccc1F)N1C(=O)CN=C(c2ccccc2)c2ccccc21 (stereo unspecified) the results were TDP1 cell CPT inconclusive, DRD3 agonist -15, ClpP mod 0% and TDP1 cell noCPT 23µM*.
For Nc1c(C(=O)NCc2ccco2)c2nc3ccccc3nc2n1Cc1ccccc1 the results were TDP1 cell CPT 16µM*, IL-1B inflam inh inconclusive, DRD3 agonist -2, ClpP mod 4%, TDP1 cell noCPT 26µM* and DRD3 antagonist 3.
CC(C)CC(C)N (stereo unspecified) was read as TDP1 cell CPT 3%, IL-1B inflam inh 1, DRD3 agonist 24, ClpP mod 1%, TDP1 cell noCPT 9% and DRD3 antagonist 2.
`O=C(Cc1ccc([N+](=O)[O-])cc1)N1CCN(Cc2ccc3c(c2)OCO3)CC1` gave TDP1 cell CPT 1%, DRD3 agonist 3, TDP1 cell noCPT -20% and DRD3 antagonist 12.
`Cn1cccc1/C=C1\C(=O)NC(=O)N(Cc2ccccc2Cl)C1=O` gave TDP1 cell CPT 5.8µM*, IL-1B inflam inh 27, DRD3 agonist -9, TDP1 cell noCPT 4.6µM* and DRD3 antagonist -21.
CCc1ccc(N2C(=O)NC(=O)/C(=C/c3cccn3CCOc3ccc(C)cc3)C2=O)cc1 was read as TDP1 cell CPT 26µM*, IL-1B inflam inh -16, DRD3 agonist -2, TDP1 cell noCPT inconclusive and DRD3 antagonist inconclusive.
For C/C(=N\OC(=O)NC(C)C)c1sc(-c2ccc(Cl)cc2)nc1C the results were TDP1 cell CPT inconclusive, IL-1B inflam inh -17, DRD3 agonist 0, ClpP mod -7%, TDP1 cell noCPT 18µM* and DRD3 antagonist 3.
Screening CCOC(=O)C(C)Oc1cc(C)cc2oc(=O)c3c(c12)CCCC3 (stereo unspecified) returned TDP1 cell CPT -27%, IL-1B inflam inh 54, DRD3 agonist 14, ClpP mod 16µM*, TDP1 cell noCPT -21% and DRD3 antagonist 16.
Screening CC1(C(O)(C#CCN2CCCCC2)c2ccccc2)CCCC1 (stereo unspecified) returned TDP1 cell CPT inconclusive, IL-1B inflam inh -15, DRD3 agonist -26, TDP1 cell noCPT inconclusive and DRD3 antagonist inconclusive.
O=c1c([N+](=O)[O-])cn(O)cc1[N+](=O)[O-] was read as TDP1 cell CPT -17%, IL-1B inflam inh 5, DRD3 agonist 2, ClpP mod 1%, TDP1 cell noCPT 1% and DRD3 antagonist 4.
`CN(C(=O)Oc1ccc(C(C)(C)C)cc1)c1ccccc1` gave TDP1 cell CPT -16%, IL-1B inflam inh -16, DRD3 agonist 3, TDP1 cell noCPT inconclusive and DRD3 antagonist 13.
Screening O=C(O)c1cc(O)c(O)c(O)c1 returned TDP1 cell CPT 0.58µM*, DRD3 agonist 7 and TDP1 cell noCPT 0.92µM*.
Cn1cc(C(=O)NP(=O)(N2CCOCC2)N2CCOCC2)c2ccccc21 was read as TDP1 cell CPT 9%, IL-1B inflam inh 6, DRD3 agonist 6, TDP1 cell noCPT 13% and DRD3 antagonist 16.
Screening Cc1nc2ccc(Cl)cn2c1P(=S)(N1CCOCC1)N1CCOCC1 returned TDP1 cell CPT 15µM*, IL-1B inflam inh 27, DRD3 agonist -6, ClpP mod -2%, TDP1 cell noCPT inconclusive and DRD3 antagonist 28.
`NCC(=O)c1ccc(Cl)c(Cl)c1` gave TDP1 cell CPT inconclusive, ClpP mod -3% and TDP1 cell noCPT inconclusive.
For C[C@]12CCC3C(CC[C@H]4C[C@@H](O)CC[C@]34C)C1C[C@@H](N)[C@@H]2O (stereo partly specified) the results were TDP1 cell CPT -8%, IL-1B inflam inh 15, DRD3 agonist -13, ClpP mod -2%, TDP1 cell noCPT -18% and DRD3 antagonist -29.
For Cc1ccc(CC(=O)N2CCN(Cc3ccccc3)CC2)cc1 the results were TDP1 cell CPT -15%, IL-1B inflam inh -21, DRD3 agonist 3, ClpP mod 2%, TDP1 cell noCPT -16% and DRD3 antagonist -3.
